Assay results as given in PubChem BioAssay (NCI).
Values joined by “and” are separate entries in the source; they are usually repeats but may differ in a detail not shown here. Equal entries are not always repeated. This is part of a sample that, as a whole, favours compounds with a hit. Of some 83,000 tested, about 20% had one in any assay.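 Percent growth is the endpoint: 0 to 100 indicates growth inhibition (40 means 60% inhibition), 0 means no net growth, and negative values indicate cell death.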 A number with no mark means an inactive call. Active and inactive are the calls of the source. The calls were made as follows: active = growth percent below 10; inactive = the rest.

Each molecule was assayed on MDA-MB-468 breast (assay: NCI-60 one-dose screen, 48 h (100 = growth as untreated, 0 = no growth, -100 = all killed)). Details: 10 µM unless noted.
`CCNc1cc(-c2cccc(OC(F)(F)F)c2)nc2ccc(N3CCCC3)cc12` was tested, and the growth was -34.9% (active). `C[Si](C)(C)Cc1ccccc1` gave a growth of 104%. For `C=CCN1C(=O)c2ccccc2C1=O`, the growth was 107%. In the case of `Cc1nc2ncnc(Cl)c2[nH]1`, the growth is reported as 105%. `C#C[C@]1(O)CC[C@H]2[C@@H]3CC=C4c5sc(Nc6ccncc6)nc5CC[C@]4(C)[C@H]3CC[C@@]21C` was tested, and the growth was -26.2% (active). In the case of `O=C(Nc1ccc(OCc2nnc(-c3ccc(Cl)cc3)o2)c(F)c1)Nc1ccc(Cl)c(Cl)c1`, the growth is reported as 43.2%. In the case of `CCN(CC)c1cn(-c2ccc(S(N)(=O)=O)cc2)nn1`, the growth is reported as 91.9%. Molecule `CC[C@]12C=CCN3CC[C@@]4(c5cc(NC(=O)CCC(=O)OCc6cn(Cc7ccc(F)cc7)nn6)c(OC)cc5N(C)[C@H]4[C@@](O)(C(=O)OC)[C@@H]1OC(C)=O)[C@@H]32` has a growth of 104%. In the case of `CCNc1nc(O)c(/C=C2\C=Nc3ncccc32)s1`, the growth is reported as -34.7% (active). For `CC(C)N(CCOC(=O)Nc1ccccc1Cl)C(C)C`, the growth was 104%. Work on `Nc1ccc2c(c1)C1(CCC2)NC(=O)NC1=O` (stereo not given) yielded a growth of 97.4%. Molecule `COc1cc2c3c(n(CCCCNCCCn4c5c(c6cc(OC)c(OC)cc6c4=O)C(=O)c4cc6c(cc4-5)OCO6)c(=O)c2cc1OC)-c1cc2c(cc1C3=O)OCO2` has a growth of 97.7%. Molecule `CCC(CC)NCCCCCNc1cc(OC)cc2cccnc12` has a growth of 57.8%. With `CCCc1cc2c(cc1Br)OCO2` the growth was 115%. With `O=c1[nH]cnc2c1ncn2C1OC(CO)C(O)C1O` (stereo not given) the growth was 123% and 113% and 111%. `CC[C@]12C=CCN3CC[C@@]4(c5ccc(OC)cc5N(C)[C@H]4[C@@](O)(C(=O)OC)[C@@H]1OC(=O)CCC[P+](c1ccccc1)(c1ccccc1)c1ccccc1)[C@@H]32` was tested, and the growth was -75.6% (active). Molecule `Cc1ccc2[nH]c(-c3ccc(S(C)(=O)=O)cc3)c(/C=N/N=C(N)N)c2c1` has a growth of 81.1%. `C#C[C@@]1(O)[C@@H](CO)O[C@@H](n2cc(C(F)(F)F)c3c(N)ncnc32)[C@@H]1O` was tested, and the growth was -56.3% (active). Work on `COC(=O)c1cccc(NC(=O)c2ccc(-c3cccc(N)c3)o2)c1` yielded a growth of 99.7%. With `FC1(F)CCN(Cc2c[nH]c3cc(Cl)ccc23)C[C@H]1CCc1ccccc1` the growth was 9.33% (active). Work on `COc1cc(CNS(=O)(=O)c2ccc(C)cc2)ccc1OCc1cn(-c2ccc(F)cc2)nn1` yielded a growth of 62.3%. Molecule `COc1ccccc1C(=O)O/N=C(\N)Cc1cccc2ccccc12` has a growth of 61.6%. Work on `CC1(C)CC[C@]2(C(=O)N[C@H](CO)Cc3ccccc3)CC[C@]3(C)C(=CC[C@@H]4[C@@]5(C)CCCNC(C)(C)[C@@H]5CC[C@]43C)[C@@H]2C1` yielded a growth of 37.8%. `Nc1nc2ncc(CNc3ccc(C(=O)N[C@@H](CCc4nn[nH]n4)C(=O)O)cc3)nc2c(=O)[nH]1` was tested, and the growth was 93.9% and 98.6%. Work on `CC(=O)[C@@H]1CC[C@]2(C(N)=O)CC[C@]3(C)[C@H](CC[C@@H]4[C@@]5(C)CCCNC(C)(C)[C@@H]5CC[C@]43C)[C@@H]12` yielded a growth of 82.2%. `Brc1cccc(-c2cc(-c3ccc4c(c3)OCCCO4)[nH]n2)c1` showed a growth of 50.6% [25 µM]. For `N#Cc1c(-c2ccccc2)cc(-c2ccccc2)n(CCCC(=O)O)c1=O`, the growth was -27.1% (active). With `CS(=O)(=O)c1ccc(C(=O)N/N=C/c2ccccc2O)cc1` the growth was 64.7%. `N#Cc1c(N2CCNCC2)nc2sc3cc(Cl)c(Cl)cc3n2c1=N` was tested, and the growth was 90.2%. Molecule `O=NN(CC(=O)N/N=C/C=C\c1ccccc1)CC(=O)N/N=C/C=C/c1ccccc1` has a growth of 91.1%. In the case of `Cn1cc(-c2csc(-c3c[nH]c4ccc(F)cc34)n2)c2cnccc21`, the growth is reported as -49.6% (active). In the case of `COc1ccc(C2C=C(c3ccc(Cl)cc3)N=C3SC=C(C)N32)c(Br)c1` (stereo not given), the growth is reported as 8.58% (active). For `C[C@@H]1CCC2=C(CCC[C@]2(C)C(=O)O)[C@@]1(C)CCc1ccoc1`, the growth was 95.4%. In the case of `O=C1OC(c2ccc(-c3ccccc3)cc2)=C/C1=C/C=C/c1ccccc1`, the growth is reported as 99.7%. With `Cn1cc(-c2csc(-c3ccccc3)n2)c2cccnc21` the growth was -34% [100 µM] (active). `O=C(NCCc1ccc(O)c(O)c1)C12CC3CC(CC(C3)C1)C2` was tested, and the growth was 87.4%. `COc1ccc(OC)c2c1CCC1(C2)NC(=O)NC1=O` (stereo not given) was tested, and the growth was 106%. With `O=C(Nc1ccccc1CNc1nc(Nc2ccc(OCCN3CCCC3)cc2)ncc1Cl)NC1CCCCC1` the growth was 89.4%. For `Cc1nc2oc3ccccc3c(=O)c2cc1C(=O)NCc1ccccc1`, the growth was 89.2%. With `Nc1nc(=O)c2ccccc2s1` the growth was 109%.
